Assay results published in publication PMC4336329 (PLoS ONE, 2015).
Among all 310,000 compounds or so, about 2,200 (0.71%) showed an effect of 50% or more. The effect is printed as a negative number. The sample as a whole holds a higher share of strong results than the screen did.

target: human ether-à-go-go-related gene (hERG) potassium channel (human, UniProt Q12809); assay: primary screen, population patch clamp on CHO cells stably expressing hERG; higher = less effect of the substance
Sequence (Q12809 whole entry, looked up): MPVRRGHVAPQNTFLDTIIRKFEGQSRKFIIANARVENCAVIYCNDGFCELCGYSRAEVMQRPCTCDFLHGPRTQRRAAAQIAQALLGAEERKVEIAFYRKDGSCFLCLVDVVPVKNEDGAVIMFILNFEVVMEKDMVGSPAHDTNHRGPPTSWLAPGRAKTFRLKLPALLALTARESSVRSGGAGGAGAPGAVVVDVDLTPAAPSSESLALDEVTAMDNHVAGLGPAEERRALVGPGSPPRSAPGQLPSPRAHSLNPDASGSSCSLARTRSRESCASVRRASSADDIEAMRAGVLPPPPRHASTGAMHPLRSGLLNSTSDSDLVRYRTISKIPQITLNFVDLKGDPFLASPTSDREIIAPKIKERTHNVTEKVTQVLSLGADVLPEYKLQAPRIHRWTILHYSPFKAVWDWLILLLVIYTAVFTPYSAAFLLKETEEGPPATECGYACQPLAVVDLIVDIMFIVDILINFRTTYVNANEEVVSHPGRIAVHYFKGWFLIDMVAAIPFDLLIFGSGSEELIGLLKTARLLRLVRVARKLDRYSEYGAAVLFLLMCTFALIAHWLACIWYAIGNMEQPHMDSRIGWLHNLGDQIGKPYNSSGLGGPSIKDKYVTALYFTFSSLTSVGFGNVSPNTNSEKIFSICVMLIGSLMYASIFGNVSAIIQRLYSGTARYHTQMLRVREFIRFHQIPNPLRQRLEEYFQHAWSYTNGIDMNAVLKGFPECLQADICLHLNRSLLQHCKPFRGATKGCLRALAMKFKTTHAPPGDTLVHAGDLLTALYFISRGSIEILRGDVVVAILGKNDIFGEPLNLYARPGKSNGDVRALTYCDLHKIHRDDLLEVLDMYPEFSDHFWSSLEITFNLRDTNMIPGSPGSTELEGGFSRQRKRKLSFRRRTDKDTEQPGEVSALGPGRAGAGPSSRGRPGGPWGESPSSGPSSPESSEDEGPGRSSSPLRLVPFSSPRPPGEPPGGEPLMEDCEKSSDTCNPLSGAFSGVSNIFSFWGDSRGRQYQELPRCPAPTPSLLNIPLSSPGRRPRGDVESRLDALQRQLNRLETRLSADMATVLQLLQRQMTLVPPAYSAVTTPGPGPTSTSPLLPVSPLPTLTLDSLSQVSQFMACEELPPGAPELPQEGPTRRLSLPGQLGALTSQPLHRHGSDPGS

SMILES	hERG current change (%, negative = inhibition) at 1uM
CCCCN(C(=O)c1ccc(Cl)cc1)C1CC2CCC(C1)N2C.Cl (stereo not shown)	-15.6%
CCCn1c(=NC(C)=O)c(C(=O)OCC)cc2c(=O)n3ccccc3nc21	8.09%
Cc1cccc(-c2nnc(SCc3ccc(C#N)cc3)n2Cc2ccco2)c1	-44%
O=C(COc1ccc(Cl)cc1)NCc1nnc(SCC(=O)Nc2ccccc2)o1	1.01%
Cl.O=[N+]([O-])c1ccc(CN2CCN(c3ccc4ccccc4n3)CC2)cc1	-1.76%
COc1ccccc1C(=O)NNC(=O)C12CC3CC(CC(C3)C1)C2	12.4%
COc1ccccc1NC(=O)c1ccc(S(=O)(=O)NCc2ccco2)cc1	13.8%
COc1ccc(-c2[nH]ncc2CN2CCCC(C(=O)c3cccc(OC)c3)C2)cc1 (stereo not shown)	-29.5%
Cc1ccc(C)c(CN2C(=O)CSc3ccc(C(=O)NCC(C)CN4CCC(C)CC4)cc32)c1 (stereo not shown)	-70.4%
Cc1c(C(=O)NCCCN2CCOCC2)sc2nc(-c3ccc(F)cc3)cn12	-16.8%
Cc1ccc(CNC(=O)CSc2nc3c(sc4ccccc43)c(=O)n2CCCN2CCCC2)cc1	-57.9%
O=C(OCC(=O)N1CCCCC1)c1cccc(NS(=O)(=O)c2ccccc2)c1	12.4%
COc1ccc(C(CNC(=O)c2ccc(C)o2)N2CCOCC2)cc1 (stereo not shown)	-1.5%
CCN(CC)CCNC(=O)c1sc2nc(-c3ccccc3)cn2c1C	-31.8%
COc1ccc(NC(=O)Nc2nnc(-c3ccco3)s2)cc1	12.3%
N=c1c(S(=O)(=O)c2ccc(F)cc2)cc2c(=O)n3ccccc3nc2n1CC1CCCO1 (stereo not shown)	-2.33%
CN1C2CCC1CC(NC(=O)c1ccc([N+](=O)[O-])cc1)C2 (stereo not shown)	12.1%
O=C(Nc1nc(-c2ccccc2)cs1)c1ccc(N2CCOCC2)c([N+](=O)[O-])c1	31.6%
COc1ccc(C(C)n2c(C)c3c(C)nnc(C)c3c2C)cc1 (stereo not shown)	-52.3%
Cc1cc(S(=O)(=O)Nc2ccc(C(=O)NCCCN3CCOCC3)cc2)ccc1F	19.8%
Nc1c2c(nc3ccn(Cc4ccccc4)c(=O)c13)CCC2	-59%
CCC(C)C1C(C#N)=C(N)Oc2n[nH]c(C)c21 (stereo not shown)	14.1%

SMILES	hERG current change (%, negative = inhibition) at 1uM
O=C(NCc1cccs1)c1ccccc1	7.23%
Cl.O=C(CN1C2=NCCCN2c2ccccc21)c1ccc(Cl)cc1Cl	-82.1%
COc1ccc(C(=O)NC2CC2)cc1OC1CCN(Cc2cc(C)c(C)cc2C)CC1	-74.1%
O=C(CN1CCCC1)Nc1ccc(OCc2ccccc2)cc1	8%
CCC1CCCCN1Cc1nc(Cc2ccccc2Cl)no1 (stereo not shown)	4.88%
CCc1ccc(NC(=O)C(=O)NCCN2CCN(S(C)(=O)=O)CC2)cc1	18.2%
COc1cc(OC)cc(C(=O)N2CCN(Cc3ccccc3[N+](=O)[O-])CC2)c1.O=C(O)C(=O)O	-7.12%
CCC(C)(C)c1ccc(OCCCC[n+]2ccc(C)cc2)c(C(C)(C)CC)c1.[Br-]	-34.5%
COc1ccccc1C(=O)NC1CCN(C(=O)Nc2ccc(C)cc2)CC1	10.5%
COc1ccc(NC(=O)c2cc3c(=O)n4ccccc4nc3n2C)cc1OC	11.4%
O=C1c2[nH]nc(-c3ccccc3O)c2C(c2ccc(F)cc2)N1Cc1ccco1 (stereo not shown)	13.1%
COC(=O)CNS(=O)(=O)c1ccc(C)cc1	11.1%
COc1cc(C)nc(N(C)S(=O)(=O)c2ccccc2Cl)n1	7.72%
CN(C)c1ccc(/C=C(\NC(=O)c2ccccc2)C(=O)NCCN2CCOCC2)cc1	8%
O=C(CCC(=O)OCc1cccc([N+](=O)[O-])c1)Nc1ccccc1Cl	2.86%
O=C(Nc1ccccc1SCC1CSc2nc3ccccc3c(=O)n21)c1ccccc1Cl (stereo not shown)	-53.2%
CCNC(=O)c1cc2c(=O)n3cccc(C)c3nc2n(CCc2ccccc2)c1=N	-90.7%
COc1ccc(Nc2c3c(nc4ccccc24)CCCC3)cc1OC	-78%
COc1cccc2c1OCC(C(=O)OCc1cccnc1)=C2	10.4%
Cc1ccc(Cl)cc1N1CCN(C(=O)Cc2c(C(=O)O)[nH]c3ccc(Cl)cc23)CC1	22.4%
O=C(/C=C/c1cccc(Br)c1)NC1CCN(Cc2ccccc2)CC1	-27.7%
COc1cc(S(=O)(=O)n2cnc(C)c2)ccc1Cl	6.58%

SMILES	hERG current change (%, negative = inhibition) at 1uM
N#Cc1cc2c(=O)n3ccccc3nc2n(Cc2cccnc2)c1=O	2.54%
O=C1c2ccccc2C(O)(c2ccccc2)N1C1CC1 (stereo not shown)	-8.45%
Cc1cccn2c(=O)c3cc(C(=O)NCc4cccnc4)c(=N)n(CC4CCCO4)c3nc12 (stereo not shown)	-78.5%
COc1ccc(CCNC(=O)/C(=C/c2cccnc2)NC(=O)c2ccccc2)cc1	3.27%
Cc1cc(C)nc(N2CCC(C(=O)NCc3ccccc3F)CC2)n1	1.75%
CCN(CC(=O)NCc1cccs1)C(=O)c1ccc(-c2cccc(C(F)(F)F)c2)o1	-57.4%
O=C(NCc1cc(C(F)(F)F)cc(C(F)(F)F)c1)C1CC(c2ccc(C(F)(F)F)cc2)=NO1 (stereo not shown)	18.6%
O=C(NC1CCCCC1)NC1CCN(S(=O)(=O)c2ccc3c(c2)OCCO3)CC1	9.08%
COc1ccc(-c2nc(NCCCN(C)C)c3ccccc3n2)cc1.Cl	3.72%
CCCN(CCC)CC(O)COc1ccccc1C(=O)Nc1ccccc1.Cl (stereo not shown)	-35.8%
Cn1c(=O)[nH]c(=O)c2c1nc(SCCN1CCCCC1)n2CCCc1ccccc1	-57.3%
O=C(NC1CC2CCC(C1)N2Cc1ccccc1)c1cccc(F)c1 (stereo not shown)	-17.5%
CC1CN(S(=O)(=O)c2ccc(C(=O)NCCCn3ccnc3)cc2)CC(C)O1 (stereo not shown)	11.7%
Cc1cc(C)cc(NC(=S)NC2CC3CCCC(C2)N3C2CCCC2)c1 (stereo not shown)	-52.3%
COc1ccc(N(CC(O)CN2CCOCC2)S(=O)(=O)c2ccc(C)cc2)cc1 (stereo not shown)	-6.48%
CCN1C(=O)[C@H]2[C@@H](c3ccc(Cl)cc3)N3C(=O)CN(Cc4ccccc4)C(=O)[C@@]3(C)[C@H]2C1=O	10.9%
COc1ccc(C(=O)N/N=C/c2ccc(OC)c(CN3CCc4cc(OC)c(OC)cc4C3C)c2)cc1 (stereo not shown)	-85.1%
CCc1cc(C(=O)COc2ccc(F)cc2)c(O)cc1O	5.76%
O=C(NC1CCCCCC1)c1cc(=O)[nH]c2ccc(S(=O)(=O)N3CCOCC3)cc12	1.03%
COc1ccc(-c2[nH]ncc2CN2CCC(OCc3ccccc3)CC2)c(F)c1	-64.5%
O=C(OCC(=O)N1CCOCC1)c1cnc(Cl)c(Cl)c1	-0.0536%
COc1ccc(C)cc1NC(=O)C(OC(=O)CNC(=O)c1ccc(Br)cc1)c1ccccc1 (stereo not shown)	11.1%

SMILES	hERG current change (%, negative = inhibition) at 1uM
Cc1nc2ccccn2c1C(=O)N=Nc1c(O)[nH]c2ccccc12	13.2%
Cn1cc(CC(=O)N2CCN(c3ccc(Cl)cc3)CC2)c2ccccc21	-0.545%
O=C(N/C(=C\c1ccccc1)C(=O)N1CCCCC1)c1ccc(Br)o1	-0.538%
CC[C@@]12C(=O)N(c3cccc(Br)c3)C(=O)N1[C@H](c1ccc(Cl)cc1)[C@@H]1C(=O)N(C3CCCCC3)C(=O)[C@@H]12	6.83%
FC(F)(F)c1ccc(-c2n[nH]c(=S)o2)nc1	9.8%
Cc1ccccc1CN1CCC(n2nccc2NC(=O)c2cccnc2)CC1	4.68%
COc1ccc(C(=O)N2CCN(Cc3ccccc3)CC2)cc1[N+](=O)[O-]	-22.3%
CC(C)CC(=O)N1CCC(N(CCc2ccccc2)Cc2ccccc2)CC1.O=C(O)C(=O)O	7.09%
COc1ccc(Br)cc1C(=O)Nc1ccccc1N1CCN(C(=O)c2ccccc2)CC1	7.55%
O=C(Nc1ccnn1C1CCN(Cc2ccccn2)CC1)c1cccc(F)c1	6.56%
CCCCCCCCOC(=O)c1nc(Cl)c(Cl)c(N)c1Cl	-64.4%
O=C(Nc1ccccc1N1CCOCC1)c1ccc([N+](=O)[O-])o1	-1%
COC(=O)c1cc(Br)c(=O)n(Cc2ccc(OC)c(OC)c2)c1	16.7%
CCOC(=O)C(C)Sc1nc2c(c(=O)[nH]c(=O)n2C)n1Cc1ccc(Cl)cc1 (stereo not shown)	-78.7%
c1coc(-c2nnc(SCc3cn4ccccc4n3)o2)c1	-2.53%
c1ccc([C@H]2CN3C(=N2)Sc2ccccc23)cc1	11%
Cc1ccc(C)c(-n2c(C)nc3ccccc3c2=O)c1	13.2%
CCOc1ccc(CN(C)CC(O)COC(c2ccc(OC)cc2)c2ccc(OC)cc2)cc1 (stereo not shown)	-81.9%
O=P(O)(O)C(O)C(F)(F)C(F)(F)C(F)(F)C(F)F (stereo not shown)	21.8%
